Max response data for 60 compounds are collected here from PubChem BioAssay AID2314 (National Center for Advancing Translational Sciences (NCATS), 2010).

Screen size: about 300,000 compounds; about 37,000 (12%) were called active. Many of the other results were omitted from the sample, so actives are more common in it than they were. Unmarked numbers belong to inactive results. No stated cut-off is given here; in the data, active means max response mostly above about 13% (no sharp cut-off); inactive means mostly below about 14%.

A short description of this test: Cycloheximide Counterscreen for Small Molecule Inhibitors of Shiga Toxin. Further: read at 38.3 µM for the half of the compounds with a filed dose; 0% is about no effect. As to conditions: cell reporter, cycloheximide protein synthesis inhibition counterscreen; stronger effect = higher value.
Take `OCCNCCOc1ccc(Cl)c(Cl)c1`: the max response is -2.06%. On to `CN(C(=O)CSc1nnnn1-c1ccccc1)C1CCCCC1`, for which the max response is 17.1% (active).

As to `Cc1ccc(-n2c(C)cc(/C=N\NC(=O)CC(=O)NC(C)C)c2C)cc1`, the max response is -4.19%. With `Cc1ccc(C(=O)NC2CCN(C(=O)Nc3ccc(F)cc3)CC2)cc1`, the max response was -5.94%. For the compound `CCc1cccc(C)c1N1C(=O)CN(Cc2ccccc2)C1=S`, the max response was -2.45%. With `COc1ccc(-c2cc(C(=O)NCc3ccco3)no2)cc1OC` the figure was 8.2%; with `Cc1occc(=O)c1OCc1c(Cl)cccc1Cl`, 0.434%. The value for `CC(C)C(=O)NCc1cc(-c2ccc(Cl)cc2)no1` was 8.48%; that for `C[C@H](NC(=O)C1CC(=O)N(c2ccc3c(c2)OCCO3)C1)C(=O)N1CCC(C(=O)O)CC1` (stereo not given in full) was 7.17%. In the case of `CCC(=O)Oc1cccc(C(=O)Nc2ccc(-c3nnc(-c4ccco4)o3)cc2)c1`, the max response is 35.2% (active). With `CCOc1ccc2nc(NC(=O)CSc3nc4c(c(=O)n(C)c(=O)n4C)n3CC)sc2c1` the figure was -6.89%; with `Cc1ccc(S(=O)(=O)N2CCN(C)CC2)cc1C(=O)NC1CCCCC1`, -0.406%. The value for `CCOC(=O)c1ccc(NC(=O)CCn2c(=O)oc3ccccc32)cc1` was 9.25%; that for `O=C(CC1NCCNC1=O)Nc1cc(Cl)cc(Cl)c1` (stereo not given) was -5.54%; that for `CCOC(=O)N1CCN(S(=O)(=O)N2CCCC(C(=O)NCCCN3CCC(C)CC3)C2)CC1` (stereo not given) was 1.6%. For `Cc1ccc(NC(=O)c2nc[nH]c2C(=O)N[C@@H](CCCCNC(=O)OC(C)(C)C)C(=O)OC(C)(C)C)cc1`, the max response is -3.36%.

Take `Cc1cc(C(=O)N/N=C/c2ccccc2[N+](=O)[O-])c(C)o1`: the max response was 35% (active).

On to `CC(=O)c1cc(CN2CCC(n3nccc3NC(=O)c3ccccc3Cl)CC2)cs1`, for which the max response is -1.43%. With `COc1ccc(NC(=O)N2CCC3(CC2)OCCO3)c(OC)c1` the figure was 0.567%; with `O=C(NCC(=O)N1CCC2(CC1)NCCc1[nH]cnc12)c1ccc(Br)cc1`, 1.26%; with `CN(CC(=O)N1CCN(c2ccccc2)CC1)S(=O)(=O)c1cccs1`, 29% (active). In the case of `O=c1c2ccccc2nnn1CSc1nnnn1-c1ccccc1`, the max response is 67.5% (active). The value for `CC(C)c1ccc(OCC(=O)N2CCN(C)CC2)c(Br)c1` was 11.3% (active); that for `COc1cccc(CSc2nc3nc(C)cc(C)n3n2)c1` was 3.55%. The value for `COc1ccc(-c2nc3n(c(=O)c2C#N)CCS3)c(OC)c1` was -3.87%. For the compound `Cc1noc(C)c1-c1ccc2ncnc(NC(C)c3ccco3)c2c1` (stereo not given), the max response is 14.8%. For `COCCNc1ccc(-c2n[nH]c(=O)c3ccccc23)cc1[N+](=O)[O-]`, the max response is -0.883%.

Regarding `CCOC(=O)c1sc(/N=C/Nc2nc(C)c(C(=O)OCC)s2)nc1C`, the max response is 10.8%. For `O=C(NNc1ncnc2c1cnn2-c1ccccc1)c1ccco1`, the max response is 9.27%. On to `COc1ccc([N+](=O)[O-])cc1NC(=O)C(C)OC(=O)C1c2ccccc2Oc2ccccc21` (stereo not given), for which the max response was -1.06%. As to `NNC(=O)COc1ccc(C2SCCS2)cc1`, the max response was 5.31%. `CN1C(=O)C(CC(=O)Nc2ccccc2)S/C1=N/c1nccs1` (stereo not given): the max response was -0.83%. `COc1ccccc1OCCNC(=O)c1cc([N+](=O)[O-])cc([N+](=O)[O-])c1`: the max response was 6.58%. As for `O=C(/C=C/Sc1ncn[nH]1)c1ccc(Cl)cc1`, the max response is 35.4% (active). For the compound `O=C(NC(c1ccccc1)c1ccccc1)N1CCN(CCO)CC1`, the max response is -1.21%. The value for `COc1ccc(C(CCN2CCOCC2)c2c(OC)cc(OC)c3c2OC(=O)CC3c2ccc(OC)cc2)cc1` (stereo not given) was 3.67%; that for `Cc1ccc(-c2nn(-c3cccc(F)c3)cc2CNCCc2ccncc2)o1` was 5.75%; that for `CC(C)N1C(=O)C2C(C(=O)NC3CCCCC3)C3C=CC2(O3)C1C(=O)NC1CCCC1` (stereo not given) was -1.06%. As for `O=C(N/N=C/c1cccnc1)c1ccc(NC(=O)c2ccc(F)cc2)cc1`, the max response was -1.26%. For `COC(=O)c1cccc([N+](=O)[O-])c1CS(=O)(=O)c1ccc(C)cc1`, the max response is 1.48%. As to `CCn1c(O)c(N=NC(=O)c2cccc(S(=O)(=O)N3CCCCC3)c2)c2ccccc21`, the max response was -2.88%.

For the compound `COCCCNS(=O)(=O)c1cccc(S(=O)(=O)c2cccc(S(=O)(=O)NCCCOC)c2)c1`, the max response is -2.51%. The value for `Cc1cc(NC(=O)COc2ccc(Cl)cc2Cl)n(CCC#N)n1` was 43.5% (active). Regarding `O=C(COC(=O)CCC(=O)c1cccs1)NCc1ccco1`, the max response is 1.52%. The value for `CC(=O)N(C)c1ccc(NC(=O)C(F)(F)F)cc1` was -1.33%.

As to `Cc1c(Cl)c([N+](=O)[O-])nn1CC(=O)NCCCN1CCOCC1`, the max response was -1.84%. As to `COc1cccc(CNS(=O)(=O)c2ccc3c(c2)N(C(C)=O)CCS3)c1`, the max response was 3.83%. `CCc1c(C)nc2cc(C)[nH]n2c1=O`: the max response is -1.78%. `Brc1cccc(-c2nnc3n2CCC3)c1`: the max response is -1.45%. As to `Cc1ccc(Cn2c(C)nc3c(c2=O)c2nc4ccccc4nc2n3Cc2ccco2)cc1`, the max response is 15.8% (active). `Cc1ccc(S(=O)(=O)N2CCN(C(=O)c3cccs3)CC2)cc1`: the max response was -2.84%.

On to `CC(C)CCn1cnc2c1c(=O)n(CC(=O)NC(N)=O)c(=O)n2Cc1ccccc1`, for which the max response is -9.03%.

For `Cn1cccc1C(=O)N1CCc2ccccc2C1`, the max response is 15.5% (active). For the compound `COc1cc(OC)c(C(=S)N2CCCC2)cc1OC`, the max response was -2.47%. With `O=C(c1ccc(-c2ccccc2)cc1)C1CCCN(C(=O)c2cncs2)C1` (stereo not given) the figure was -0.779%; with `COc1ccc2cc(-c3[nH]ncc3CNCCn3nc(C)cc3C)ccc2c1`, 38.8% (active). For the compound `O=C(Cn1c(=S)nc2ccccn21)N1CCc2ccccc2C1`, the max response is 22.4% (active). Regarding `Cc1ccc(NC(=O)C(C)c2cccc(C(=O)c3ccccc3)c2)cc1` (stereo not given), the max response was 26.6% (active). `Cc1nc2nc(C)c(NS(=O)(=O)c3ccc(C(C)(C)C)cc3)c(=O)n2[nH]1`: the max response was 1.21%. Take `COCCn1c(SCC(=O)Nc2cc(Cl)ccc2OC)nc2c(c1=O)SC(C)C2` (stereo not given): the max response was -1.62%.
